Experimental data taken from PubChem BioAssay AID588347 (National Center for Advancing Translational Sciences (NCATS), 2011).
This is one part of the list. Inconclusive results are not listed. Calls of active or inactive are those of the source. Calls follow the shape of the dose curve; as a rule, active = well fitted inhibition curve with a large enough effect; inconclusive = small, poorly fitted or top-dose-only effect, or another doubt; inactive = no such curve, though single readings can be large or run the other way.

Target: Histone acetyltransferase KAT2A (Homo sapiens) (UniProt Q92830)
Test: qHTS Assay for Inhibitors of GCN5L2: Hit confirmation
Conditions: GCN5L2 HAT, ThioGlo1 CoA fluorescence, 20 min
Text: Histone acetyltransferase (HAT) enzymes transfer a […] group from acetyl-coenzyme A to the epsilon-amino group of conserved lysine residues of N-terminal histone tails. Acetylation results in charge neutralization of this positively charged amino acid, decreasing interactions with the […] backbone and making the DNA more accessible for transcription. HATs have been recognized as an emerging drug target for treatment of cancer, diabetes, asthma, chronic obstructive pulmonary disease, cardiac disease, and viral infection. Protein identified with HAT activity include the […] like 2 (GCN5L2, a.ka. Histone acetyltransferase KAT2A) which acetylates histone H3 at Lys9, 14, 18, 13, and to lesser extent histones H4 and H2B. This activates transcription of the gene by modulating chromatin structure and installing the acetyllysine recognition mark for bromodomain-containing coactivator proteins. A quantitative high throughput screen was developed to identify small molecule inhibitors. The assay is based on the principle that it measures formation of reduced CoA with the pro-fluorescent maleimide derivative ThioGlo1 that becomes fluorescent upon reaction with the free thiol of CoA. A large number of artifacts are expected in this primary screen, compounded by the assay format (fluorescent artifacts) and by the high top concentration tested for each substance. […] Yasgar, et al. Compound Management for Quantitative High-Throughput Screening. […] Inglese, et al. Quantitative high-throughput screening: a titration-based approach that efficiently identifies biological activities in large chemical libraries. […]
To each well of a 1,536w plate, 3ul of GCN5L2 (final concentration 20nM, in 50mM HEPES, 0.1mM EDTA (pH 7.5), 0.01% Tween-20 buffer) are added using a Kalypsys dispenser. […] Plates are read immediately on the ViewLux (PerkinElmer) (Ex340nm/Em540nm) for a 0 min read, incubated for 20 min at room temperature, and read again on the ViewLux with the same settings. The initial read was carried out to identify compounds that are potentially fluorescent.

Histone acetyltransferase KAT2A (Homo sapiens), sequence (Q92830 whole entry, looked up): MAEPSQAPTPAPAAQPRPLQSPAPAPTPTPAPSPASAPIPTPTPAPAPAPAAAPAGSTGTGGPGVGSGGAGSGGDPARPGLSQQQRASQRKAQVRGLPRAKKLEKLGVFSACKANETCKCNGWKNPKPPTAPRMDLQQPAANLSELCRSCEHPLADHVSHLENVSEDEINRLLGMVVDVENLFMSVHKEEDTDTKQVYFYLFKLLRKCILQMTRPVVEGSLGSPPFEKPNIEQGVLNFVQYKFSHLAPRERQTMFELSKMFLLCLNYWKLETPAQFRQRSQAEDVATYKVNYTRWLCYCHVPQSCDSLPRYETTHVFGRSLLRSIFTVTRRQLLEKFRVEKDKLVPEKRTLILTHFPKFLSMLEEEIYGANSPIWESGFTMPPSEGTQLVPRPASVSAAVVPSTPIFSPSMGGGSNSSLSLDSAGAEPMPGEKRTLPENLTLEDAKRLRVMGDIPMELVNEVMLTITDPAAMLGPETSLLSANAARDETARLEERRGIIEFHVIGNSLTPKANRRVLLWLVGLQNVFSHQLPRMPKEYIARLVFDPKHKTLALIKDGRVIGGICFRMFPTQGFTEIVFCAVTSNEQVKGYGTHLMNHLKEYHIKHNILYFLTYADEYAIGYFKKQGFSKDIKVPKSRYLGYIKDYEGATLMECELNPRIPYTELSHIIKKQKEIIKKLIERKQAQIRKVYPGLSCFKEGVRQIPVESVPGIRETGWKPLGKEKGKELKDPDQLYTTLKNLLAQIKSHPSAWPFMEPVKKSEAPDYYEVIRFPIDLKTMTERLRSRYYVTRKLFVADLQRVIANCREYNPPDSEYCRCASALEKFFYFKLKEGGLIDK

Potency, active:
O=c1[nH]c2ccccc2n2c(-c3ccccc3)nnc12 6.46 µM
FC(F)(F)C1CCCN(c2nsc3ccccc23)C1 (stereo not drawn) 2.89 µM
CC1=C/C(=N\OS(=O)(=O)c2ccccc2)C=CC1=O 10.2 µM
